# AMA1-RON2 inh: disrupts binding of P. falciparum AMA1 to RON2; AID 720542; actives 0.2% (n = 360,000); Potency, µM (top dose mostly 58.2 µM), for inactives: at the top dose activity change, negative = inhibition, hits mostly inhibitors; AlphaScreen AMA1-biotinylated RON2 peptide binding;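 note: 0% = vehicle wells and -100% = peptide control; nearly all actives have a fitted effect of over 45% in size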
#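 AMA1 (3D7) with his tag at 25 nM final met compounds first, then biotinylated RON2 peptide at 25 nM; detection used donor plus acceptor beads, 10 µg/mL apiece, read by AlphaScreen after 30 min at room temperature.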
# SARS PLpro yeast: SARS-CoV PLP inhibition in yeast; actives 0.19% (n = 330,000); S. cerevisiae expressing SARS-CoV PLpro, growth rescue; Potency, µM (series often up to 32.9 µM), for the others: at the top dose activity, positive = growth rescue, usual class: activators; calls by dose curve; note: 0% is about no effect; nearly all actives have a fitted effect of over 55% in size
# Pf growth 48h: P. falciparum growth inhibition at 48 hours (one generation) | actives 5.9% (n = 310,000) | Potency, µM (series often up to 28.7 µM), for inactives: at the highest dose activity change, negative = inhibition, actives largely listed as inhibitors | P. falciparum luciferase growth in erythrocytes, 48 h; note: % is set by controls: 0 for no effect and ±100 for the full control effect
#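 Cell-based growth assay: transgenic P. falciparum expressing firefly luciferase, cultured in red cells within RPMI 1640 containing 0.5% w/v Albumax, 24 mM bicarbonate and gentamycin. A drop in luciferase activity indicates inhibition.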
# NS1 function inh: blocks influenza NS1 protein function | Potency, µM (titrated, usually from 46.1 µM), without a hit: at the top dose activity, positive = more growth | actives 0.4% (n = 270,000); calls by dose curve; note: actives are rising curves; nearly all actives have a fitted effect of over 50% in size
#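 Read-out: OD600 growth recovery of NS1-expressing budding yeast. Cells grown overnight at 30C in -URA glucose medium, washed, resuspended and diluted 1:100 in 2% galactose assay medium, pH 6.0. Same strain lacking NS1 served as positive control.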
# HCV inh: HCV inhibition; Huh7.5.1 HCVcc-Cre infection, luciferase reporter, 44 h; actives 3.4% (n = 340,000); Potency, µM (titrated, usually from 41.8 µM), inactives show at the top dose activity change, negative = inhibition, hits mostly inhibitors; AID 651820; note: % is set by controls: 0 for no effect and ±100 for the full control effect
#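 Infectious HCVcc-Cre (~0.5 moi) was added to cells just after compound, with cells seeded 4 h earlier at 1,000 per well. Luciferase activity after 44 h culture reported infection; substrate was incubated 15 min at room temperature before reading.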
# Pf growth 96h: P. falciparum growth inhibition at 96 hour, primary screen for plastid delayed-death inhibitors. P. falciparum luciferase reporter growth, 96 h. AID 504834. actives 6.9% (n = 320,000). Potency, µM (titrated, usually from 28.7 µM), inactives show top-dose activity change, negative = inhibition, hits mostly inhibitors; note: % is set by controls: 0 for no effect and ±100 for the full control effect
#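 96 h incubation, 37 C, 5% CO2, of luciferase-reporter P. falciparum-infected RBCs (2% hematocrit, 0.05% parasitemia final) with test compounds; endpoint luminescence.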
# The depositor's hits bear a star; u = inconclusive; x = not tested or not shown; ! = not active in a repeat; [ ] = another dose, or the depositor's remark. The list is not random: actives were taken first. Their share in the collection is about 12%. Unless noted, calls come from the whole dose curve; as a rule, active = well fitted curve in the direction sought with a large enough effect; inconclusive = small, poorly fitted or top-dose-only effect, or another doubt; inactive = no such curve, though single readings can be large; an effect the other way counts as inactive or inconclusive. Potency is the fitted concentration of half-maximal effect.
SMILES,AMA1-RON2 inh,SARS PLpro yeast,Pf growth 48h,NS1 function inh,HCV inh,Pf growth 96h
CN(C)S(=O)(=O)c1ccc(C(=O)NCCSc2ccc(Br)cc2)cc1,-11.0%,1.8%,1.4%,9.2%,22.4µM*,-16.6%
O=C(Nc1ccccc1)c1cccn(Cc2ccccc2)c1=O,-11.3%,-9.4%,0.0%,0.0%,10µM*,357.2%
COC(=O)C1=C(c2ccc3ccccc3c2)C[C@@H]2CC[C@H]1N2C(=O)N1CCCC1,14.3%,1.0%,9.28µM*,x,10µM*,u
Cc1ccc2nc(CN(C)C(=O)[C@H]3O[C@@H](n4ccc(N)nc4=O)[C@H](O)[C@@H]3O)[nH]c2c1,-1.0%,x,x,x,x,x
COc1cc2c(cc1OC)CN(C(=O)c1ccc(S(=O)(=O)N3CCCC3)cc1)CC2,-10.5%,0.4%,-14.4%,-6.2%,-14.9%,-20.5%
CC1CCCCN1S(=O)(=O)c1ccc(C(=O)Nc2nnc(-c3ccccn3)o2)cc1 (configuration not stated),83.4%,-3.2%,7.9%,x,-11.1%,5.9%
CCOC(=O)c1csc(NC(=O)c2ccc3c(c2)OCCO3)n1,-13.0%,0.1%,195.8%,3.9%,14.1µM*,-5.7%
COc1cc(OC)cc(C(=O)Nn2cc(C(=O)Nc3c(F)cccc3F)c3ccccc3c2=O)c1,-13.6%,0.9%,-25.1%,2.0%,u,66.3%
O=C(Nc1ccnn1C1CCN(Cc2cccc(F)c2F)CC1)C1CCCC1,12.4%,3.8%,u,10.0%,x,20.5%
O=C(CN1C(=O)CSc2ccc(S(=O)(=O)N3CCCCC3)cc21)NCc1ccccc1Cl,-6.9%,1.4%,u,-4.9%,-19.2%,31.1%
CC1CCCC(C)N1C(=O)COC(=O)C1CCN(S(=O)(=O)c2ccc3c(c2)OCCO3)CC1 (configuration not stated),13.1%,6.0%,u,x,u,6.1%
CC(C)Sc1nnc(NC(=O)c2ccc3c(c2)OCO3)s1,-0.6%,-6.5%,117.1%,4.6%,-8.6%,183.9%
COc1ccc(OC)c(NC(=O)c2cc(-c3cc(C)ccc3O)n[nH]2)c1,2.9%,-0.8%,u,-1.9%,-32.9%,6.57µM*
Cc1ccc(NC(=O)CN2CCC(Cc3ccccc3)CC2)cc1S(=O)(=O)N(C)C,u,-1.6%,u,-5.6%,11.2µM*,u
c1ccc(-c2csc3ncnc(NCC4COc5ccccc5O4)c23)cc1 (configuration not stated),-8.4%,4.3%,u,2.4%,0.562µM*,u
CC(=O)N1CCOCCOCCN(C(C)=O)CCOCC1,28.1%,-0.2%,-9.4%,x,24.3%,u
CC1=NN(c2cccc(F)c2)C(=O)/C1=C/c1ccc(N(C)C)cc1,-3.7%,-6.3%,-11.2%,0.6%,26.2%,u
N#CCCSc1nc(N2CCOCC2)c2c(c1C#N)CCCC2,1.6%,0.2%,2.4%,-52.5%,u,-7.5%[5.75 µM]
O=C(Nc1ccc(F)cc1)c1ccccc1NS(=O)(=O)N1CCCC1,5.2%,-2.0%,u,0.6%,18.6%,u
COc1ccc(N2CC(C)Cn3c2nc2c3c(=O)n(Cc3ccccc3)c(=O)n2C)c(OC)c1 (configuration not stated),7.8%,-3.8%,u,x,u,8.28µM*
COc1ccc(C)cc1NC(=O)CSc1ccc(-c2ccco2)nn1,-19.5%,-7.6%,-9.9%,-24.0%,10µM*,u
Cc1ccccc1C(=O)NNC(=S)NC(=O)c1ccc(Cl)cc1Cl,51.8%,5.0%,x,-257.3%,0.562µM*,-29.2%
CC(Sc1ccc(S(=O)(=O)N2CCOCC2)cn1)C(=O)Nc1ccc(Cl)cc1Cl (configuration not stated),-0.9%,2.6%,11.7µM*,x,u,u
C[n+]1c(-c2ccccc2)cc(CCCCc2cc(-c3ccccc3)[n+](C)c(-c3ccccc3)c2)cc1-c1ccccc1,-12.5%,-1.3%,13.1µM*,x,u,0.928µM*
Cn1c(=O)oc2cc(S(=O)(=O)NCCC(=O)N3CCN(c4ccccc4F)CC3)ccc21,7.2%,4.5%,u,8.7%,10.1%,31.8%
SMILES,AMA1-RON2 inh,SARS PLpro yeast,Pf growth 48h,NS1 function inh,HCV inh,Pf growth 96h
Oc1ccc(CN2CCc3ccccc3C2)c2cccnc12,-92.6%,x,u,-37.3%,3.98µM*,3.7µM*
COc1cc(OC)c2ccc(=O)oc2c1C(CC(=O)N1CCCC(C)C1)c1ccc2c(c1)OCO2 (configuration not stated),-15.1%,-1.8%,u,7.3%,-13.3%[8.37 µM],u
CC(C)(C)c1ccc(C(=O)N/N=C/c2cccc(Cl)c2)cc1,-2.6%,-13.8%,x,-60.8%,7.08µM*,13.1µM*
Cc1ccccc1S(=O)(=O)Cc1ccc(C(=O)NCc2cccs2)o1,-10.5%,8.4%,x,-15.3%,-9.7%,u
CC(=O)c1cccc(CN2CCCC(CCC(=O)NCc3ccccc3F)C2)c1 (configuration not stated),2.5%,0.2%,-24.9%,0.9%,0.7%,u
CC(C)n1nc(C(=O)OCC(=O)c2c[nH]c3ccccc23)c2ccccc2c1=O,-6.6%,16.5%,x,6.4%,u,6.57µM*
CCCNC(=O)Nc1ccc2c(c1)N(C)C(=O)c1ccccc1S2,-6.0%,0.4%,-11.2%,7.5%,4.1%,x
Cc1ccc(S(=O)(=O)N2CCC(C(=O)NCc3ccccc3CN3CCCC3)CC2)cc1,7.6%,-0.4%,x,x,-9.3%,x
CN(CC(=O)Nc1cccc(F)c1)C(=O)CCc1nc2cc(S(=O)(=O)N3CCOCC3)ccc2n1C,0.4%,-3.2%,u,x,5.2%,u
O=C1CSC(=S)N1c1cccc(F)c1,-17.7%,2.7%,27.1%,14.2%,-15.5%,10.4µM*
O=C(NCC1CCCN(C(=O)NCc2ccccc2)C1)c1ccc2c(c1)OCO2 (configuration not stated),-2.7%,0.1%,17.7%,-0.1%,10.4%,83.5%
Cc1ccc(-c2noc(CCC(=O)N3CCN(c4cccc(C(F)(F)F)c4)CC3)n2)cc1,-4.0%,-2.1%,-29.7%,4.1%,11.2µM*!,u
Cc1ccc(NS(=O)(=O)c2cccc(C(=O)NC3CCN(Cc4ccccc4)CC3)c2)cc1,-9.9%[11.6 µM],x,x,x,12.6µM*,x
Nc1cc2c3c(cccc3c1)C(=O)N(CCN1CCCC1)C2=O,-8.1%,0.5%,11.7µM*,8.0%,10µM*,5.86µM*
O=C1NC[C@H](Cc2ccc(O)cc2)N(C[C@H]2CCCN2C[C@H](Cc2ccc(O)cc2)N2C[C@H](Cc3ccc(O)cc3)N(CCc3ccccc3)C(=O)C2=O)C1=O,31.6µM*,x,x,x,x,x
CCCCn1c(N)c(N(CCOC)C(=O)CC(NC(=O)c2ccccc2Cl)c2ccccc2)c(=O)[nH]c1=O (configuration not stated),2.9%,x,x,x,-3.5%,x
COC(=O)C1=C(c2ccc(-c3ccccc3)c(F)c2)C[C@@H]2CC[C@H]1N2C(=O)N1CCCCC1,-5.6%,4.3%,10.4µM*,x,u,u
COc1cc(OC)cc(-c2cc3nc(C)cc(N4CCN(C(=O)c5ccco5)CC4)n3n2)c1,x,-5.3%,x,7.7%,x,1.85µM*
CCN(CCCNC(=O)c1cc2c(-c3cccc(OC)c3)nn(C)c2s1)Cc1ccccc1,-9.3%,-1.7%,2.33µM*,-3.9%,11.2µM*,9.2%
CCN(CC)CCOC(=O)c1ccc(N)cc1,1.7%,-3.5%,15.6%,6.6%,10.1%,u
O=C(Nc1ccc(Cl)cc1)Nc1ccc2c(c1)N1CCN=C1S2,u,-9.3%,0.738µM*,-100.7%,10µM*,2.08µM*
